The source of these data is PubChem BioAssay AID686978 (National Center for Advancing Translational Sciences (NCATS), 2013).

Hit rate of the full screen: of about 420,000 compounds, about 64,000 (15%) were called active. Another 27% or so got no clear call; they are omitted. These entries were drawn from the full list. A number with no mark means an inactive call. Calls come from the whole dose curve; as a rule, active = well fitted inhibition curve with a large enough effect; inconclusive = small, poorly fitted or top-dose-only effect; inactive = flat fitted curve, though single readings scatter.
% is set by controls: 0 for no effect and ±100 for the full control effect; potency is the fitted concentration of half-maximal effect.

The nature of the experiment: qHTS for Inhibitors of human tyrosyl-DNA phosphodiesterase 1 (TDP1): qHTS in cells in absence of CPT. Note: nearly all actives have a fitted effect of over 55% in size. The note with it: DT40 Tdp1-/- hTDP1 cells, no CPT, ATP luminescence, 48 h; activity change, negative = growth inhibition: at 46.2 µM (top of the series). The procedure, abridged: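 Chicken DT40 Tdp1-/- cells stably complemented with human TDP1 were seeded at 400 cells/well with DMSO in place of 20 nM camptothecin. After compound pinning, cells grew at least 48 hr at 37 °C; viability read by CellTiter-Glo luminescence.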
Turning to `COc1ccc(NC(=O)Nc2cccc3cccnc23)cc1`, the “activity change, negative = growth inhibition” value was -8.75%. The same measure, in the same setting: in the case of `COc1ccc(N(C)S(=O)(=O)c2cccc3nsnc23)cc1` it was -17.9%. Consider `Cc1ccc2nc(NC(=O)c3nc(SCc4ccccc4F)ncc3Cl)sc2c1`, for which the “activity change, negative = growth inhibition” value is 11%.

For the compound `CCn1c(CNC(=O)C23CC4CC(CC(C4)C2)C3)nnc1SCC(=O)Nc1ccc(OC)cc1`, the “activity change, negative = growth inhibition” value is -26.1%.

As to `CNC(=O)CN1C(=O)c2cccnc2Sc2ccccc21`, the “activity change, negative = growth inhibition” value is -14.7%. Still for that read-out and setting: as for `NS(=O)(=O)c1ccc(NS(=O)(=O)/C=C/c2ccccc2)cc1`, the figure is -16.4%. As for `O=S(=O)(Nc1ccccc1)c1ccc(NS(=O)(=O)c2cccs2)cc1`, the “activity change, negative = growth inhibition” value was -2.38%. Same read-out and setting: as for `CC(C)c1ccc(C(=O)NCCCc2ccccc2)cc1`, the figure is -16.9%; as for `CC1=C(C(=O)OC2CCCCC2)C(c2ccccc2F)NC(=O)N1` (stereo not drawn), -19.8%. Turning to `O=C(CN1CCN(CC(=O)Nc2ccc3c(c2)OCO3)CC1)Nc1ccc(F)cc1`, the “activity change, negative = growth inhibition” value is -22.2%. `CCOC(=O)C1=C(c2ccccc2)NC(=O)NC1c1cc(OCC)c(O)c([N+](=O)[O-])c1` (stereo not drawn): the “activity change, negative = growth inhibition” value was -13.7%. Still for that read-out and setting: in the case of `N#CCSc1nn(-c2ccc(F)cc2)c(=S)s1` it was -15.7%; in that of `COC(=O)C[C@@H]1C=C[C@@H](NS(=O)(=O)c2cccc(OC)c2)[C@@H](CO)O1`, -2.53%. Regarding `O=C(O)c1ccc(NC(=O)c2cn(-c3ccccc3)nc2-c2ccc(Cl)cc2)cc1`, the Potency is 16.4 µM (active). As for `COCCn1c(=O)c(CCc2ccccc2)nc2cncnc21`, the “activity change, negative = growth inhibition” value is 22.6%. As to `CC(/C=C/c1ccccc1)=N\NC(=O)C1CC1(C)c1ccccc1` (stereo not drawn), the Potency is 18.4 µM (active). For `Cc1cc(NS(=O)(=O)c2ccc(NC(=O)c3ccccc3C)cc2)nc(C)n1`, the “activity change, negative = growth inhibition” value is 6.45%. Same read-out and setting: as for `CC(=O)NCC(=O)N(C)C(C(=O)Nc1ccc2c(c1)OCCO2)c1ccccc1` (stereo not drawn), the figure is -10.1%. The same measure, in the same setting: in the case of `CN(Cc1ccccc1Cl)C(=O)C1CCC(=O)N(CCc2cccc(F)c2)C1` (stereo not drawn) it was -23.9%; in that of `CC(=O)NCC(=O)N1CCC(n2nccc2NC(=O)CCCc2ccccc2)CC1`, -7.46%. Same read-out and setting: as for `CCOC(=O)CC(NC(=O)C1c2ccccc2Oc2ccccc21)c1ccc(C)cc1` (stereo not drawn), the figure is -27.3%. For `CN(C)c1ccc(/C=C/C(=O)c2ccc(C(C)(C)C)cc2)cc1[N+](=O)[O-]`, the Potency was 23.1 µM (active). As to `CCCCC(=O)N(c1ccc(OC)cc1)C1C=CS(=O)(=O)C1` (stereo not drawn), the “activity change, negative = growth inhibition” value is -8.95%. For the compound `C=CCC(NCCCO)c1cccc(OC)c1OC` (stereo not drawn), the “activity change, negative = growth inhibition” value is -7.95%. `O=C(CCS(=O)(=O)c1cccc2nonc12)NCCc1ccccc1Cl`: the “activity change, negative = growth inhibition” value was -17.1%. Same read-out and setting: as for `O=C(CCSCc1cccc(F)c1)NCc1ccccc1`, the figure is -7.79%.

As for `CCCOc1ccc2c3c(c(=O)oc2c1OCCC)CCC3`, the Potency was 23.1 µM (active).

In the case of `CC(=O)CSc1nnc(CSc2ncccn2)n1C1CCCCC1`, the “activity change, negative = growth inhibition” value is -0.234%.

Turning to `CCCCN(CC)CCCNC(=O)c1nn(C)c2c1CS(=O)(=O)c1ccccc1-2`, the “activity change, negative = growth inhibition” value is 10.4%. Turning to `CCCCc1nn2c(=O)cc(COC(=O)c3ccc(NC(=O)c4ccccc4C)cc3)nc2s1`, the Potency was 14.6 µM (active). Same read-out and setting: as for `C(=Nc1ccc(/C=C/c2ccnc3ccccc23)cc1)Nc1ccc(/C=C/c2ccnc3ccccc23)cc1`, the figure is 8.91 µM (active). On to `COc1ccc(Cc2nc3ccc(C(=O)NCc4ccccc4C)cc3o2)cc1`, for which the Potency was 8.2 µM (active).

In the case of `COc1ccc(CC(N)c2csc(NC(=O)Nc3ccc(C(C)C)cc3)n2)cc1` (stereo not drawn), the Potency was 6.51 µM (active).

Consider `Oc1ccc(CN2CCN(c3ncccn3)CC2)cc1`, for which the “activity change, negative = growth inhibition” value is 0.422%.

Consider `CN(C(=N)N)c1ccc(/C=C2\C=Cc3ccccc32)cc1`, for which the Potency was 2.82 µM (active). On the same count and under the same terms, in the case of `Cc1cc(Oc2ccc(Cl)cc2)nc(SCC(=O)c2ccccc2)n1` it was 23.1 µM (active).

`Cc1nn(-c2cc(Cl)ccc2N)c(=O)c2ccccc12`: the “activity change, negative = growth inhibition” value was -14.5%. Same read-out and setting: in the case of `COCCNC(=O)c1ccc(Cn2c(SCC(=O)NCC3CCCO3)nc3ccc(Br)cc3c2=O)cc1` (stereo not drawn) it was 2.84%.

Turning to `Cc1ccc(NC(=O)COC(=O)C2CC2)cc1S(=O)(=O)N1CCOCC1`, the “activity change, negative = growth inhibition” value is 0.794%. Still for that read-out and setting: as for `CN(C)CCCNC(=O)c1cc(C(=O)Cc2ccc(Cl)cc2)c[nH]1`, the figure is -22.6%.

For `c1ccc(CNc2ncnc3[nH]ncc23)cc1`, the Potency was 23.1 µM (active). For the compound `Cc1nc2nc3c(cn2n1)C(=O)CC(c1ccccc1)C3` (stereo not drawn), the “activity change, negative = growth inhibition” value is -25.6%.

`Cn1cccc1C(C#N)c1ccccc1C#N` (stereo not drawn): the “activity change, negative = growth inhibition” value was -0.548%. Take `COc1ccc(-c2nc(CS(=O)CC(=O)NCc3ccccc3)c(C)o2)cc1OC` (stereo not drawn): the Potency entry is “inactive”. `Cc1cccc(N2CCN(C(=O)CCn3c(=O)c4cccn4c4cccnc43)CC2C)c1` (stereo not drawn): the Potency is 3.66 µM (active). As for `Cc1ccnc(NC(=O)CCC(=O)N(CC(=O)NCCc2ccccc2)Cc2cccs2)c1`, the “activity change, negative = growth inhibition” value was -11.8%. For `COc1ccc(NC(=O)CS(=O)(=O)c2ccccc2)cc1`, the “activity change, negative = growth inhibition” value was 9.07%. The same measure, in the same setting: as for `Cc1nc2ccccc2c(=O)n1CCCn1ccnc1`, the figure is -13.6%. For the compound `CC(C)n1c(C(O)c2ccccc2)nc2ccccc21` (stereo not drawn), the Potency entry is “inactive”. Regarding `Cc1cccc(N(C)C(=O)CS(=O)(=O)c2cccc3nsnc23)c1`, the “activity change, negative = growth inhibition” value was -12.2%. Regarding `O=C(CNC(c1ccccc1)c1ccccc1)Nc1ccc(F)cc1`, the “activity change, negative = growth inhibition” value was -23.5%. Same read-out and setting: in the case of `Cc1ccc(OCC(=O)OCc2cc(=O)n3nc(C4CC4)sc3n2)cc1C` it was 0.484%; in that of `CN1C(=O)c2ccc(NC(=O)c3c(F)c(F)c(F)c(F)c3F)cc2C1=O`, -20.5%.
